Screens as filed in PubChem BioAssay.
In the library only some 3.4% were active in any assay of this set; here they are far more common.
ADAM17 inh: inhibits human ADAM17. P78536. hit rate 0.83% among 370,000. inhibition, % at 6.95 µM. recombinant ADAM17, EDANS/DABCYL FRET peptide cleavage;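 active means inhibition above the mean of compounds lying between control limits plus 3 SD, set per campaign, cut at about 8.5% in these data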;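 further: 0% = DMSO-only wells as the low control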
KLK7 zymogen act: activators of human kallikrein-7 zymogen; P49862; purified proKLK7, EDANS-DABCYL substrate fluorescence; 100% is mature enzyme control, 0% vehicle; activation, % at 7 µM; hit rate 0.9% among 370,000;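 active means activation above the mean of all tested compounds plus 3 SD, computed per campaign excluding outliers beyond control limits, cut at about 13% in these data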
PLC-gamma1 inh: PLC-gamma1 (human) inhibition, primary screen; P19174; purified PLC-gamma1, fluorogenic substrate, fluorescence; inhibition, % at 12.2 µM; hit rate 0.84% among 370,000; AID 720700; in the data active means inhibition above about 9.5%
Target sequence (P19174 whole entry, looked up): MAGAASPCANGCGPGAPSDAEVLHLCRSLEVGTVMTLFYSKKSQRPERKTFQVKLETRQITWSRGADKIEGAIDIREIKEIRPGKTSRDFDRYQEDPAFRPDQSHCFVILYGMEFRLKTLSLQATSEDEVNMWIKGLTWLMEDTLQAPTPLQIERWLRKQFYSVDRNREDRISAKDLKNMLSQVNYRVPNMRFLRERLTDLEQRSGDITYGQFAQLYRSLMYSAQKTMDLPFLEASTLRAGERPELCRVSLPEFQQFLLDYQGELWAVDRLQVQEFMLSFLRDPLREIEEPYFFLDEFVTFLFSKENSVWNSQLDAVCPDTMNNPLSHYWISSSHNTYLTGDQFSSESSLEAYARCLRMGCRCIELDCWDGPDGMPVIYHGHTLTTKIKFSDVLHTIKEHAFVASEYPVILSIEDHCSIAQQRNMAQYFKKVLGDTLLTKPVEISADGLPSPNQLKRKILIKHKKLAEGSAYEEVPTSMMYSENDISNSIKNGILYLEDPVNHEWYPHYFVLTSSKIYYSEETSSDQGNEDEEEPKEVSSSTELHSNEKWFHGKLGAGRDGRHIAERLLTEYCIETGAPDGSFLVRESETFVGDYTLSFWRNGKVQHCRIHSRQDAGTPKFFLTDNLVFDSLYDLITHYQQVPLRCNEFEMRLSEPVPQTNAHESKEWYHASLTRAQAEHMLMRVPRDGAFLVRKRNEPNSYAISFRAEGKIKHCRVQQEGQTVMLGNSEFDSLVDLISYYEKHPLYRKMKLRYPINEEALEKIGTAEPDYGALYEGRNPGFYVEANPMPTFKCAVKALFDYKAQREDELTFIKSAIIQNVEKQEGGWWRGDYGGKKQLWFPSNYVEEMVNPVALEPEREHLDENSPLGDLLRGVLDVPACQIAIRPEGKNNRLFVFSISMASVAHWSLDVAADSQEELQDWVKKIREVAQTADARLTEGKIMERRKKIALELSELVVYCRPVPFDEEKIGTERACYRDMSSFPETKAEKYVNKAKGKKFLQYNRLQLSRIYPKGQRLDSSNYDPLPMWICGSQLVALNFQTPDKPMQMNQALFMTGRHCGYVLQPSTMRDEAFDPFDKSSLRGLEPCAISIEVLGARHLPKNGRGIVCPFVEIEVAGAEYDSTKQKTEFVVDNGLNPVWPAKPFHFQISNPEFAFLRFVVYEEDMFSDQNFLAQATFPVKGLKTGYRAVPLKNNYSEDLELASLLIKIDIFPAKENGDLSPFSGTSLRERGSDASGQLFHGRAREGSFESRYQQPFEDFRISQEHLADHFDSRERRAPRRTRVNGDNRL
PLCb3 inh: PLC-beta3 (human) inhibition, primary screen; Q01970; Purified PLC-beta3, fluorogenic substrate, fluorescence; inhibition, % at 12.2 µM; hit rate 0.18% among 370,000; AID 720704; in the data active means inhibition above about 11%;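 further: 0% = median of compound wells on plate and 100% = full blocker control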
ADAM10 inh: inhibitors of human ADAM10. O14672. recombinant ADAM10, EDANS/DABCYL FRET peptide cleavage, 3 h. hit rate 0.62% among 370,000. inhibition, % at 7 µM;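 active means inhibition above a per-campaign cutoff equal to the mean of compounds falling between control-based bounds plus 3 SD, cut at about 20% in these data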;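 further: 0% = DMSO wells while the 100% control is not disclosed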
HGIII-sPLA2 inh: Inhibits HGIII-sPLA2 liposome hydrolysis, primary screen. Q9NZ20. QFRET BODIPY PC-A2 liposome hydrolysis, fluorescence. inhibition, % at 12.2 µM. hit rate 0.56% among 370,000;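 active means inhibition above mean plus 3 SD of compounds lying within the high and low control bounds, cut at about 19% in these data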;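 further: 0% = median of test compound wells and 100% = no enzyme DMSO wells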
hGIII sPLA2 conf: human GIII-sPLA2 inhibition, confirmation; shares compounds with HGIII-sPLA2 inh; recombinant hGIII-sPLA2, BODIPY PC-A2 QFRET fluorescence; inhibition, % at 12.2 µM; hit rate 34% among 2,000; AID 743280;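 active means mean inhibition across triplicates above the hit cutoff set in the earlier primary screen, cut at about 19% in these data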;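 further: 0% = enzyme with DMSO and 100% = DMSO wells lacking enzyme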
535nm interf: optically interferes with 535nm fluorescence in sPLA2 counter-screen | BODIPY FL product fluorescence interference, QFRET | inhibition, % at 12.2 µM | hit rate 8.5% among 2,000 | shares compounds with HGIII-sPLA2 inh;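 active means average inhibition above the solvent-only control mean plus 3 SD, cut at about 6% in these data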;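 further: 0% = DMSO with substrate plus product and 100% = DMSO with substrate alone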
535nm interf DR: 535nm optical interference dose response, HGIII-sPLA2 counter-screen; shares compounds with HGIII-sPLA2 inh; BODIPY FL product fluorescence interference, cell-free; IC50, µM; 240 tested, under 10 active; AID 743455;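 active means IC50 at or below 10 µM; inactive means IC50 above 10 µM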
Starred values were filed as active, the others as inactive; . = not tested or not shown.

SMILES | ADAM17 inh | KLK7 zymogen act | PLC-gamma1 inh | PLCb3 inh | ADAM10 inh | HGIII-sPLA2 inh | hGIII sPLA2 conf | 535nm interf | others
COc1ccccc1N1CCN(Cc2ccc(F)cc2)CC1 | -2.3 | 0.7 | 0.3 | -2.5 | -6.0 | 3.3 | . | .
c1ccc(Cc2cnc(N3CCNCC3)nc2)cc1 | -6.8 | -0.6 | 0.1 | -2.8 | -14.5 | 25.1* | -4.8 | -7.0
c1ccc2c3c([nH]c2c1)CNCC3 | -7.2 | 1.7 | -15.7 | -25.7 | -7.7 | 23.5* | 18.0 | -6.9
O=C(C[N+]12CCC(CC1)C(OC(=O)c1ccccc1)C2)c1ccc([N+](=O)[O-])cc1 (centres undefined) | -5.8 | 0.1 | -1.0 | -5.7 | -1.2 | 21.7* | 13.5 | -20.9
Clc1cccc(N2CCNCC2)c1Cl | -5.0 | 0.4 | -2.0 | 0.1 | -4.6 | 24.6* | 9.2 | -11.9
CC1CC2(C)C(CCC3C2CCC2(C)C(OP(=O)(N4CC4)N4CC4)CCC32)CC1=O (centres undefined) | -7.6 | 0.1 | -0.6 | -3.3 | -13.1 | 24.7* | -1.2 | -24.8
CCOC(=O)c1c(C)n(Cc2ccc3c(c2)OCO3)c2ccc(O)cc12 | 7.5 | 1.3 | 3.2 | -3.3 | 16.2 | -17.5 | . | .
CCC(=NCCc1ccccc1)c1c(O)n(C)c(=O)n(C)c1=O | -5.0 | 0.6 | -0.7 | -7.6 | 0.8 | 12.3 | . | .
CCC(=NCc1ccco1)c1c(O)n(C)c(=O)n(C)c1=O | -3.7 | 0.4 | 1.5 | -8.3 | -5.6 | 19.7* | -1.2 | -7.0
c1ccc(-c2cc(-c3ccccc3)[n+](-c3ccccc3)c(-c3ccccc3)c2)cc1 | -2.2 | 1.1 | -2.9 | -14.9 | -0.5 | 5.7 | . | .
COc1ccccc1N1CCN(Cc2ccc(Cl)cc2Cl)CC1 | 1.5 | 0.2 | 5.2 | -2.1 | 1.4 | 20.8* | 11.4 | -9.2
O=C(NCCN1CCC2(CC1)C(=O)NCN2c1ccccc1)c1cccc2c1-c1ccccc1C2=O | -3.3 | 0.8 | -4.9 | -7.1 | -9.3 | 6.1 | . | .
C=CCN1C(=O)NC(=O)C(CCc2ccncc2)(CCc2ccncc2)C1=O | -2.3 | 0.1 | -1.0 | 1.1 | 4.3 | -3.4 | . | .
Cc1cc(C(=O)N=Nc2c(O)n(C)c3ccccc23)c(C)o1 | -7.5 | 0.2 | 5.0 | 1.3 | 1.0 | 22.5* | 1.1 | -1.8
O=C1CN=C(c2ccccc2F)c2cc(Cl)ccc2N1 | -1.7 | -0.4 | 2.6 | -2.5 | -10.0 | 19.3* | -1.9 | -6.8
CN(C)c1ccc(-[n+]2c(-c3ccccc3)cc(-c3ccccc3)cc2-c2ccccc2)cc1 | -2.4 | 1.0 | 4.4 | -1.1 | -6.3 | 22.2* | 27.2* | -37.4
Cc1cc(N2CCNC[C@H]2C)ccc1N1CC[C@@H](O)C1 | -5.5 | 1.0 | -4.0 | -5.9 | -10.1 | 9.7 | . | .
c1cnc(N2CCNCC2)nc1 | -5.1 | 0.1 | 3.7 | -1.8 | -6.0 | 13.3 | . | .
CCOC(=O)C1=C(C(=O)OCC)C2(c3ccccc3)c3ccccc3C1(C)N2C (centres undefined) | 0.0 | 0.6 | -80.8 | -99.5 | -4.2 | 0.1 | . | .
CC(C)CN1CCN(Cc2c(F)cccc2Cl)CC1CCO (centres undefined) | -3.4 | 0.2 | 1.1 | 1.5 | 2.1 | 0.9 | . | .
CCOP(=O)(OCC)C1(O)C(=O)Nc2ccccc21 (centres undefined) | -6.9 | 0.6 | -1.0 | -6.6 | -10.4 | -13.7 | . | .
O=c1[nH]c(=S)n(C2CC2)c(O)c1/C=N/Nc1ccccc1 | -4.3 | 0.2 | -9.9 | -11.9 | -11.9 | 21.8* | 15.9 | -4.1
COc1ccc(NC(=S)NC(NC(=O)CF)C(Cl)(Cl)Cl)cc1[N+](=O)[O-] (centres undefined) | -2.7 | -0.1 | 8.6 | -0.2 | -6.0 | 19.2* | 17.8 | -3.1
O=c1[nH]c(=S)n(-c2ccccc2Cl)c(O)c1C=NCCN1CCNCC1 | -4.5 | -0.1 | -1.6 | -7.3 | 4.2 | 13.1 | . | .
O=C1CN=C(c2ccccc2)c2ccccc2N1Cc1ccc(C(F)(F)F)cc1 | -1.2 | 0.5 | -0.8 | 1.0 | 1.3 | -1.2 | . | .
SMILES | ADAM17 inh | KLK7 zymogen act | PLC-gamma1 inh | PLCb3 inh | ADAM10 inh | HGIII-sPLA2 inh | hGIII sPLA2 conf | 535nm interf | others
Cc1c(N=Nc2c(O)n(C)c(=O)n(C)c2=O)c(=O)n(-c2ccccc2)n1C | -4.9 | -0.3 | 3.0 | -11.8 | 8.2 | 19.4* | 1.2 | -4.0
c1ccc2sc(C3CCNCC3)nc2c1 | -2.8 | 0.1 | 1.2 | -6.2 | -8.1 | 10.4 | . | .
O=C1CC(c2ccccc2)CN1 (centres undefined) | -2.4 | -0.2 | 4.0 | -5.9 | 2.1 | 24.2* | 2.9 | -2.8
CCc1ccc(/C=C(/C#N)C(N)=S)cc1 | -1.5 | 0.5 | -8.4 | -8.9 | 3.1 | 24.1* | 29.4* | 3.1 | 535nm interf DR=>122
CCOP(=O)(OCC)C1(C(=O)O)CCCC1 | -6.2 | 0.1 | 3.5 | -0.5 | 4.8 | 24.3* | 6.4 | -3.4
COc1ccc(CCn2c(O)c(/C=N/N3CCOCC3)c(=O)[nH]c2=O)cc1OC | -5.2 | 0.1 | -2.2 | -2.5 | -0.1 | -3.2 | . | .
Nc1ccc(-c2ccc(N)cc2)cc1 | 2.7 | 0.0 | 3.9 | -1.5 | -1.4 | 19.2* | 17.1 | -3.5
C[C@]12CCC3C(CC[C@H]4C[C@H](O)CC[C@]34C)C1CC(=O)[C@@H]2O (some centres undefined) | -1.7 | -0.1 | 2.4 | 2.8 | -10.5 | 1.3 | . | .
C=CCn1c(O)c(C(C)=NCC2CCCO2)c(=O)[nH]c1=O (centres undefined) | -1.1 | 0.7 | -0.3 | -4.2 | 2.4 | -2.6 | . | .
